# The whole screen tested about 310,000 compounds, of which about 14,000 (4.5%) showed an effect of 50% or more. Effects have a minus sign here. The list comes from a sample in which strong results are over-represented; it also holds similar structures and randomly drawn compounds.
# Target: human ether-à-go-go-related gene (hERG) potassium channel (human, UniProt Q12809)
# Assay: primary screen, population patch clamp on CHO cells stably expressing hERG; higher = less effect of the substance
# 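Further: peak tail current of the secondary pulse compared with the same well before compound.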
# Sequence of human ether-à-go-go-related gene (hERG) potassium channel (Q12809 whole entry, looked up): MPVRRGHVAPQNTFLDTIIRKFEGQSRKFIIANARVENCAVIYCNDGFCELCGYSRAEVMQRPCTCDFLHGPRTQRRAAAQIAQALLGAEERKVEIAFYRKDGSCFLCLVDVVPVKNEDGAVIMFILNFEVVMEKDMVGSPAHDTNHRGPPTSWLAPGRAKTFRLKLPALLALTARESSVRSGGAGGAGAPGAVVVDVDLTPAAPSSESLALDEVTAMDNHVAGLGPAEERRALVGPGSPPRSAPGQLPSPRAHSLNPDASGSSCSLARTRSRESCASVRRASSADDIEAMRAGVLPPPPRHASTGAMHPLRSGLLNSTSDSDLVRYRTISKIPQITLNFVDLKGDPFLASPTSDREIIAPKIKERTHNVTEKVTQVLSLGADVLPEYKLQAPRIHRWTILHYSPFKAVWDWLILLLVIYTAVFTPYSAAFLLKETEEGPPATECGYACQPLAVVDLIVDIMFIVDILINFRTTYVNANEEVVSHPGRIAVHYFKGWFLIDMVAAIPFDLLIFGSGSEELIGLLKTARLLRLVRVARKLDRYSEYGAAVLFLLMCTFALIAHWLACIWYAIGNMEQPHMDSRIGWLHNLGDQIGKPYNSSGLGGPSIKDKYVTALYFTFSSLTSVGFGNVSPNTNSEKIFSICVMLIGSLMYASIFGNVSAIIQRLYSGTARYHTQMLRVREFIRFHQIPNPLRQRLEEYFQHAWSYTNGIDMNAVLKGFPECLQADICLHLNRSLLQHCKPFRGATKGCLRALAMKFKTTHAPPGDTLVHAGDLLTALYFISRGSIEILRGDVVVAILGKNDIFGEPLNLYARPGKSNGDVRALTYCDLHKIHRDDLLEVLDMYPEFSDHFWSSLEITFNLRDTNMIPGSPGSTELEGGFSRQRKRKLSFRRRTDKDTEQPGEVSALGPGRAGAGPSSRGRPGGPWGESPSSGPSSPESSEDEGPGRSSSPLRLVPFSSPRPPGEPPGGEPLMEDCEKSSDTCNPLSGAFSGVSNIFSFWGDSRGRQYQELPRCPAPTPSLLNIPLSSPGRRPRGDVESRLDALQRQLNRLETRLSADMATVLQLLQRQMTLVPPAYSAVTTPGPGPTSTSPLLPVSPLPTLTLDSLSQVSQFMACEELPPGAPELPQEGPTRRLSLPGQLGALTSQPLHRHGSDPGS
row,Compound,"hERG current change (%, negative = inhibition) at 10uM"
1,COc1ccc(NC(=O)CCCN(C)S(=O)(=O)c2ccc(C)cc2)cc1,-26.8%
2,Nc1cc(C(=O)OCC(=O)N2CCOCC2)ccc1Cl,17.8%
3,CCn1cc(CN2CCC(n3nccc3NC(=O)c3cccc(F)c3)CC2)c(C)n1,-2.72%
4,CC(C)CN1CCC(=O)N([C@H](CN=[N+]=[N-])Cc2ccccc2)CC1,-22.9%
5,C=CCn1c(=N)c(C(=O)NCCCOC)cc2c(=O)n3cccc(C)c3nc21,-73.5%
6,COc1ccc(N2CCN(C(=O)Cc3ncc(C(F)(F)F)cc3Cl)CC2)cc1,-51.9%
7,Cc1ccc(CNC(=O)CSc2nc3[nH]ncc3c(=O)[nH]2)cc1,4.89%
8,COc1ccccc1/C=C1/C(=O)N(c2ccc([N+](=O)[O-])cc2)N=C1C,12.7%
9,CCN(CC)CCP(=O)(c1ccccc1)c1ccccc1,-15.2%
10,Cc1noc(C)c1C(=O)N1CCCC(C(=O)c2cccc(C(F)(F)F)c2)C1 (centres unmarked),-22.6%
11,Cc1nc2sccn2c(=O)c1S(=O)(=O)N1CCN(c2ccc(F)cc2)CC1,-70.2%
12,Cc1c(Cl)cccc1NC(=S)N(Cc1ccco1)C(C)c1ccccn1 (centres unmarked),-11%
13,CC(=O)n1cc([C@@H]2C=C(C(=O)Nc3ccccc3)O[C@H](OCCCCO)C2)c2ccccc21,-54.5%
14,O=C(c1cccc([N+](=O)[O-])c1)N1CCN(S(=O)(=O)/C=C/c2ccccc2)CC1,-64.3%
15,CCOC(=O)c1ccc(NC(=O)N(CC)CC)cc1,4.46%
16,CN1CCN(c2ccccc2NC(=O)c2cc(Br)ccc2Cl)CC1,-76.4%
17,Cc1ccccc1N1CCN(CCCOc2ccc3c(C)cc(=O)oc3c2)CC1,-75.3%
18,CC(=O)c1ccc(N2CCN(c3ccc(S(=O)(=O)NCCN(C)C)cc3[N+](=O)[O-])CC2)cc1,-23.2%
19,Cc1ccc(S(=O)(=O)N2N=C3CCCCC3C2(O)C(F)(F)F)cc1 (centres unmarked),4.99%
20,Cl.OCCCCNCc1cc(Br)ccc1OCc1ccccc1F,-24.7%
21,Cn1c(CCN2CCCCCC2)nc2cc(NC(=O)Nc3ccccc3)ccc21,-35.7%
22,Cc1ccccc1NC(=S)NC(C)C(c1cccs1)N1CCOCC1 (centres unmarked),2.05%
23,O=[N+]([O-])c1ccc(NC2CCN(Cc3ccccc3)CC2)c2ccncc12,6.01%

row,Compound,"hERG current change (%, negative = inhibition) at 10uM"
1,N#Cc1cccc(S(=O)(=O)Nc2c(NC3CCCCC3)c3ccccc3oc2=O)c1,-53.9%
2,COc1ccc(C2(O)CN(c3ccccc3)C3=[N+]2CCS3)cc1OC.[Br-] (centres unmarked),1.7%
3,CC1CCCN(C(=O)c2ccc([N+](=O)[O-])o2)C1 (centres unmarked),21.6%
4,C=CCn1c(=O)c(C=Nc2cccnc2Cl)c(O)n(CCCC)c1=O,-5.65%
5,CC(C)CCNC(=O)CCc1nnc2n(CCCOC(C)C)c(=O)c3ccccc3n12,-26.7%
6,CCOc1ccc(S(=O)(=O)Nc2ccc3c(c2)OCO3)cc1,-14.9%
7,CC12COC3(C(=O)Nc4ccc([N+](=O)[O-])cc4)CC1CCC32C (centres unmarked),-32.1%
8,COc1ccc(N(C)C(=O)c2cnc(N3CCN(c4ncccn4)CC3)c3ccccc23)cc1,-11.8%
9,Fc1ccc(NC(=S)NCCc2ccc(Cl)cc2)cc1,1.47%
10,COc1ccc(NC(=O)NCCN2CCN(c3cc(OC)ccc3OC)CC2)cc1,-2.75%
11,CCCN1CCN(C(=O)c2ccc(-c3ccc([N+](=O)[O-])cc3)o2)CC1,-78.1%
12,COc1cccc(CCNC(=O)C2CCCN(c3ncnc4c3nc3n4CCCCC3)C2)c1OC (centres unmarked),-74.7%
13,O=C(c1ccc(-c2ccc([N+](=O)[O-])cc2)o1)N1CCCCCCC1,-22.7%
14,O=C(CN1C2CCCC1CC(NC(=O)C1CCCCC1)C2)Nc1ccccc1 (centres unmarked),-27%
15,O=C(COc1ccc(/C=N/NC(=O)c2cc3ccccc3o2)cc1Br)Nc1ccccc1,19.3%
16,CN(CC(=O)Nc1ccncc1)S(=O)(=O)c1ccc(Cl)cc1,-5.97%
17,O=C(c1ccc2c(=O)n3c(nc2c1)CCCCC3)N1CCN(c2ccc([N+](=O)[O-])cc2)CC1,-73%
18,Cl.OCCNCc1cc(Br)ccc1OCc1ccccc1,-55.7%
19,Cn1c(=O)[nH]c(=O)c2c1nc(NCCCO)n2CCCc1ccccc1,-5.36%
20,COc1cc(OC)c(C(=O)NC2CCCCCC2)cc1OC,-3.27%
21,O=c1sc2ccccc2c(N2CCCC2)c1[N+](=O)[O-],6.33%
22,CCOC(=O)CN1CC23C=CC(O2)C(C(=O)Nc2ccc4c(c2)OCO4)C3C1=O (centres unmarked),4.95%
23,Cc1nn(C)c(C)c1S(=O)(=O)N(CC(=O)NCCCN1CC(C)CC(C)C1)c1ccc(C(C)C)cc1 (centres unmarked),-66.4%

row,Compound,"hERG current change (%, negative = inhibition) at 10uM"
1,CCOC(=O)C1(Cc2cccc(OC)c2)CCN(Cc2ccc(OC)c(O)c2)CC1,-77.9%
2,COC(=O)c1ccc(/C=C/c2c(-c3ccc(OC)cc3)oc3ccc(N4CCOCC4)cc23)cc1,25.7%
3,CCN(CC)S(=O)(=O)c1ccc(O)c(C(=O)OCC(=O)N(C)Cc2ccccc2)c1,-55.4%
4,Cc1ccc(S(=O)(=O)N(C)C)cc1NC(=O)COC(=O)c1ccc2c(c1)NC(=O)CS2,-32.5%
5,CCOc1ccc(N/C(N)=N/c2nc(C)cc(C)n2)cc1,-46.5%
6,COc1ccc(NC(=O)CSc2nnc(-c3ccccc3C)n2N)cc1,31.2%
7,CNC(=O)c1cn(-c2ccc(Cl)cc2)c(=O)c2ccccc12,-9.43%
8,CNC(=O)c1[nH]cnc1C(=O)NCC(=O)OCc1ccccc1,13.9%
9,CS(=O)(=O)c1cccc(C(=O)Nc2cccc(-c3nc4ccccc4[nH]3)c2)c1,-56.7%
10,O=C(COC(=O)c1ccccc1F)Nc1cccnc1Cl,-2.16%
11,COc1ccc(-n2cnc3cc(C(=O)NCCN4CCOCC4)ccc32)cc1,-23.8%
12,CCn1c(COc2ccccc2)nnc1SCc1ccc(C#N)cc1,-54.1%
13,CCOC(=O)N1CCN(Cc2nc3ccc([N+](=O)[O-])cc3c(=O)n2-c2ccc(OC)cc2OC)CC1,-46.1%
14,COc1cc(OC)cc(C(=O)N[C@H](C(=O)OCC(=O)Nc2cccc(F)c2)C(C)C)c1,-5.55%
15,Fc1cccc(F)c1/C=N/NC(=S)Nc1cccnc1,-14.3%
16,Cn1cnnc1SCc1cccc(Br)c1,0.347%
17,O=S(=O)(c1cccc2nonc12)N1CCN(c2cccc(Cl)c2)CC1,-4%
18,Cc1nc2scc(C)n2c(=O)c1S(=O)(=O)N1CCN(c2ccccc2)CC1,-26.3%
19,Cc1ccc(N2CCN(CC(O)COc3cccc(C)c3)CC2)cc1 (centres unmarked),-55.1%
20,CCOc1ccccc1Oc1coc2cc(OCC(=O)O)ccc2c1=O,24.3%
21,CC(C)CC(C(=O)N1CCOCC1)N1Cc2ccccc2C1=O (centres unmarked),29.3%
22,Fc1cccc(CN2CCN(c3nc4nonc4nc3NC3CC3)CC2)c1,-10.3%
23,COc1ccc(/C=C/C(=O)Nc2cc(S(=O)(=O)N3CCOCC3)ccc2N2CCCC2)cc1OC,-40.3%

row,Compound,"hERG current change (%, negative = inhibition) at 10uM"
1,O=c1[nH]c(=S)n(CCC2=CCCCC2)c(O)c1/C=N/N1CCOCC1,-41.8%
2,O=C(Nc1ccccc1N1CCN(C(=O)c2ccccc2)CC1)c1cc(Br)ccc1Cl,-55.6%
3,N#CCSc1nnc(-c2ccccc2O)n1Cc1ccccc1,5.13%
4,CCN1C(=O)c2ccccc2S(=O)(=O)c2ccc(C(=O)NCC(OC)OC)cc21,6.16%
5,CC(C)Oc1ccc(NC(N)=O)cc1,1.14%
6,COc1ccc(C(=O)N/C(=C\c2cn(C)c3ccccc23)C(=O)NCCCN2CCOCC2)cc1,4.94%
7,O=C(N/N=C/c1cc([N+](=O)[O-])c(N2CCOCC2)cc1N1CCOCC1)c1cccnc1,-22.4%
8,CC1CCN(CCn2c(=S)[nH]c3ccccc3c2=O)CC1,-32.6%
9,CCn1c(COc2ccccc2)nnc1SCC(=O)C(C)(C)C,-14.2%
10,COc1nc(Oc2ccc(=O)n(C)n2)nc(N(C)C)n1,0.595%
11,Cc1ccccc1C(=O)c1ccc2c(c1)n(C)c(=O)n2C,2.11%
12,Cc1c(C)n(C)c2ccc(C(=O)NCCCN3CCCCC3C)cc12 (centres unmarked),-19.6%
13,O=S(=O)(c1ccc(S(=O)(=O)N2CCN(C/C=C/c3ccccc3)CC2)cc1)N1CCCC1,11.6%
14,C[C@H]1CN=C(N(C)C)N1CC1CCCCC1,7.73%
15,CCCn1c(=O)c2c(nc3n2CCCN3CCc2ccc(OC)c(OC)c2)n(C)c1=O,-23.7%
16,CSCC[C@H](NC(=O)OC(C)(C)C)C(=O)N/N=C/c1cc2ccc(C)cc2nc1Cl,-7.13%
17,CCN(C(=O)COC(=O)c1cccnc1Nc1ccccc1F)C1CCS(=O)(=O)C1 (centres unmarked),-9.99%
18,CCCc1cc(=O)oc2cc(OCC(=O)N3CCC(C(N)=O)CC3)ccc12,-6.67%
19,COc1ccc(C)cc1NC(=O)c1cccc(-c2ccc(OC(C)=O)cc2)c1,28.5%
20,O=C(N/N=C\c1cc(Br)c(Br)o1)c1cncc(Br)c1,7.62%

# From publication PMC4336329 (PLoS ONE, 2015)
